Measurements taken from the supplement of paper PMC6555819.

tested on: VDR:RXRa (NR concentration 270 nM, RXRa partner concentration 90 nM); experiment: PBM binding z-score (relative to random genomic background probes); higher = stronger binding; sequences stand for … in GC…GCGATTGACAGCGTAGAATGAAGG
Experimental: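 Protein-binding microarray (Agilent 4x180K custom design, double-stranded 60-nt probes: 5' GC cap, 34-nt variable region, 24-nt constant primer region; full probe sequence given). Purified or IVT nuclear receptor:RXRα heterodimers (3:1 NR:RXRα, mostly 270:90 nM) or homodimers were incubated for 1 h in PBS with 2% milk and no ligand, then detected with Alexa488 antibodies. Fluorescence from o1-orientation probes (~5 replicates averaged) was converted to z-scores against 500 random hg19 background probes. Variable regions are seed direct-repeat (DR0–DR5) sites, all their single-nucleotide variants and half-site ablations.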

Sequence	PBM binding z-score
CGAACTAGGTCAAGGACAGTTAATCTCCGCACGC	1.6
CAAACTACGTCACGAAAGGTCAAAGTCGAATGAC	4.91
AGAACGAGGGCAATGAGTTGTTAGCACGGGTGGC	4.09
ACAATGAGGTTACCAAAGATCAGGGAAACGCTTG	1.68
ATCTCTAGGTAAGACTCAGTTCACTGAAGAACGC	1.74
ACTAGTTGGTCAGCTGAGGACACACACAATTCGG	0.506
TCTATTAGTTGTAGGGCAACCGACGAGTCCGTTT	0.713
CAAACTAGGTCAAGAGTTCAAAGTCCGCTTCCCG	6.21
ACTAGCAGGCCAAGTTTTGGTCACTCAAACAAAG	-0.348
CGTACAGGGTCAGCTAGGCCAGAGTAGGGACGGC	3.78
CCTTACGGGTCACTGACAGGTTATAGAATTTGGA	3.69
GCTGCTAGGACAGGTTGGTCAGCTAACGGGTACG	-0.674
GGAACGAGGGCATGTTGATAGCAGAGTTTGATGG	0.929
CCTTACGGTTCACGAGGTTATAGCACGACGAGCG	4.12
CCTACTGGCCCAAAAAGGTCATTGATGCCGATAA	4.47
TCTATTAGTGGATTAGGGCAACCGAAACAGCGGA	0.547
AACTCTAGGTAAGACTCAGTTCAGTGAAGAACGC	0.138
CAAACTAGGTGAAAGGTCAAAGTCGAGCCAACCA	5.23
GCATATAGGTAATACAAGTTGAAAGTCCGATTGT	0.409
CCTCGGAGGACAACAAGAGGTCAGAGCTGCCAGA	2.88

Sequence	PBM binding z-score
TTACCAAGGAGAAGGTCGTTGATCCCTCTGTAGA	0.838
AGTCAAAGTTCAGGACGAGGTAAGGTAAAGCACG	2.4
CCTACTGGGCCATTCAGAAGTCATTGATCATATG	-0.356
GCGACTGGGGCAAAGCAGGTTTCCATAAGGTTGG	-0.475
CATGCTAGGTCATGGTCAGCTAATCTACAGTATG	1.79
CGTCCCAGGTCAAGGTCAGTGAAAGAGACTCGAA	3.85
TCTCAGAGGACACGAAAGGTCAGAGCTCGACATC	3.62
GCTATCAGTTGAAAGGGCAACCGAATGATTCTCG	0.34
CAAACTCGGTCAAAGGTCAAAGTCGAGCCAACCA	6.22
TGTCAAAGTTCAAGGGTAACGTAAGTATCCACAC	4.26
AGAATGAGGTTATACGTAGATCAGGGACGAAAGT	1.46
GAAGACAGGTGAAACGCAGGTAACTCAGGGTGGC	-0.438
ATCTCTAGGTAACCACGTTCAGTGAATGCCGAAC	0.175
CGTCCTAGGTCAGCAGGTCAGTGAAAGCGACGTG	2.07
GCTATTAGTTGAAAGGGCAAACGAATGATTCTCG	0.622
ATCGAAAGGTCGACGAGGTGAGCATACACCGTTT	5.07
ACTATTAGTTGAGACGAGGGCAACCGGTAGGTTG	0.837
GCAGCTAGGTCAACTGATGGTCAGCTAAAGCTCG	1.19
CCGACTGGGGCAGAAAGGCTACCATACCATCCGG	-0.639
TCATATAGGGAAATGCTAGGTGAAAGTCCGATCT	0.702
